Compounds without any hit were thinned out: in the full panel of roughly 83,000, 20% have a hit.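 48-hour exposure, single concentration, 96-well plates; percent growth endpoint where 0 means no net growth. Active: below 10.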 Unmarked numbers belong to inactive results. Activity calls are given as the source filed them.
Key:
Assay in all cases: NCI-60 one-dose screen, 48 h (100 = growth as untreated, 0 = no growth, -100 = all killed)
HCT-15 colon = conditions: 10 µM unless noted
HT29 colon = conditions: 10 µM unless noted
SNB-75 CNS = conditions: 10 µM unless noted
SNB-19 CNS = conditions: 10 µM unless noted
U251 CNS = conditions: 10 µM unless noted
PC-3 prostate = conditions: 10 µM unless noted
SK-MEL-5 melanoma = conditions: 10 µM unless noted
UACC-62 melanoma = conditions: 10 µM unless noted
LOX IMVI melanoma = conditions: 10 µM unless noted
SK-MEL-28 melanoma = conditions: 10 µM unless noted
SK-MEL-2 melanoma = conditions: 10 µM unless noted
EKVX NSCLC = conditions: 10 µM unless noted
SN12C renal = conditions: 10 µM unless noted
UO-31 renal = conditions: 10 µM unless noted
TK-10 renal = conditions: 10 µM unless noted
ACHN renal = conditions: 10 µM unless noted
CAKI-1 renal = conditions: 10 µM unless noted
A498 renal = conditions: 10 µM
HL-60(TB) leukemia = conditions: 10 µM unless noted
CCRF-CEM leukemia = conditions: 10 µM unless noted

Row | SMILES | growth (HCT-15 colon) | growth (HT29 colon) | growth (SNB-75 CNS) | growth (SNB-19 CNS) | growth (U251 CNS) | growth (PC-3 prostate) | growth (SK-MEL-5 melanoma) | growth (UACC-62 melanoma) | growth (LOX IMVI melanoma) | growth (SK-MEL-28 melanoma) | growth (SK-MEL-2 melanoma) | growth (EKVX NSCLC) | growth (SN12C renal) | growth (UO-31 renal) | growth (TK-10 renal) | growth (ACHN renal) | growth (CAKI-1 renal) | growth (A498 renal) | growth (HL-60(TB) leukemia) | growth (CCRF-CEM leukemia)
1 | CC[C@H](C)[C@H](NC(=O)[C@H]1CCCCN1C)C(=O)N(C)[C@H](C[C@@H](OC(C)=O)c1nc(C(=O)NC23CC(C(=O)OC)(C2)C3)cs1)C(C)C | 6.1% (active) | -9.84% (active) | 15% | 29% | 6.7% (active) | 23.6% | -65.7% (active) | 44.3% | 4.9% (active) | 60.8% | 29.5% | 34.3% | 32.7% | 33.1% | 15.7% | 11.6% | 26.5% | -7.99% (active) | -37.2% (active) | 1.09% (active)
2 | C[Se]C(=O)c1ccccc1OC(C)=O | 81% | 11.1% | -42.4% (active) | 46.6% | 46% | 70% | 79.3% | 58.2% | 45.3% | 46.1% | 75.4% | 33.2% | 69% | 33% | 27.5% | 85.9% | 64.4% | 66.5% | 32.8% | 63.3%
3 | O=C(N/N=C/c1ccc(N(CCCl)CCCl)cc1)c1cccc2ccccc12 | 56.1% | 39.4% | 76.7% | 80.6% | 60.9% | 61.5% | 70.6% | 46.5% | 61.3% | 83% | 81.2% | 85.2% | 73.8% | 78.7% | 87.7% | 80.7% | 80.5% | -9.28% (active) | 29.5% | 56.6%
4 | COc1ccc(/C=C\c2cc(OC)c(OC)c(OC)c2)cc1OCC(=O)Nc1nc2ccc(OC(F)(F)F)cc2s1 | 22.2% | 97.5% | 7.25% (active) | 42.7% | 26% | 34% | 27.3% | 31.1% | 27.1% | 34.4% | 15.6% | 77% | 49.7% | 25.4% | 47% | 43.5% | 35.2% | 30.2% | 52.3% | 28.2%
5 | CC1CCCC(C[N+](C)(C)C)C1=O (stereo not given) | 108% | 105% | 95.2% | 96.6% | 105% | 93.6% | 99.5% | 90% | 50.2% | 108% | 117% | 110% | 92.5% | 73.5% | 106% | 97.5% | 103% | 101% | 104% | 95.2%
6 | N#C[Se]Cc1cc(-c2ccccc2)n(-c2ccc(S(N)(=O)=O)cc2)n1 | 4.73% (active) | -27% (active) | -38.3% (active) | -100% (active) | -61.2% (active) | -13.1% (active) | -76.6% (active) | -9.79% (active) | -69.4% (active) | -58.8% (active) | -35.9% (active) | -1.91% (active) | 6.49% (active) | -25.6% (active) | -29.7% (active) | 1.16% (active) | 0.316% (active) | -61.4% (active) | -44.5% (active) | -16.4% (active)
7 | CC(C)(N)Cc1ccccc1 | 105% | 97.2% | 103% | 108% | 105% | 88.9% | 116% | 107% | 103% | 116% | 108% | 99.1% | 108% | 84.7% | 96.5% | 106% | 97.6% | 111% | 94.9% | 100%
8 | ClCCN(CCCl)c1nc(Cl)c(C2CC(c3ccccc3)=NN2c2cc(Cl)cc(Cl)c2)s1 (stereo not given) | 104% | 101% | 96.4% | 98.7% | 99.4% | 93.7% | 102% | 92.9% | 99.2% | 106% | 103% | 101% | 95.2% | 89.6% | 109% | 96.1% | 83.4% | 116% | 105% | 102%
9 | CCn1nccc1NC(=O)C(=O)c1cn(Cc2ccc(F)cc2)c2cccc(OC)c12 | 91.8% | 112% | 91% | 90.9% | 92.1% | 90.6% | 87.3% | 78.4% | 84.2% | 107% | 48.2% | 81.6% | 86.9% | 47.5% | 120% | 85.3% | 98.6% | 94.1% | 56.8% | 76.6%
10 | COc1cc(C=Nc2cccc(Br)c2)ccc1N(CCCl)CCCl | 82.4% | 63.4% | 69.1% | 91.9% | 73% | 68.4% | 86% | 76.1% | 68.7% | 116% | 91.2% | 120% | 84.5% | 69.1% | 92.9% | 18.2% | 5.9% (active) | 120% | 71.2% | 63.5%
11 | CC(=O)OC1C(OC/C2=C/C3[C@@H](C(C)C)CC=C(C)[C@@H]3CC(OC(=O)/C=C/c3cn(C)cn3)[C@]3(C)C=C[C@@]2(O)O3)OCC(O)C1O (stereo not given in full) | 36.2% | 8.89% (active) | -28.6% (active) | 37% | 18.2% | 26.5% | 7.53% (active) | 26.5% | 35.2% | 45.7% | 45.6% | 33.9% | 44.2% | 40.4% | 32.3% | 45% | 37% | 13.2% | -3.65% (active) | 22.5%
12 | CC[CH2][Sn]([Cl])([Cl])[CH2]CC | 83.1% | 103% | 55.9% | 88.9% | 39.2% | 103% | 86.4% | 60% | 27.6% | 69.2% | 52.4% | 104% | 74.5% | 76.6% | 56.8% | 76.3% | 64.1% | 47.4% | 54.9% | 10%
13 | O=C(O)C(O)C(O)C1[O][Sb]([c]2ccc([N+](=O)[O-])cc2)[O]C1CO (stereo not given) | 95.8% | 101% | 99.1% | 94.9% | 101% | 100% | 103% | 91.9% | 101% | 106% | 115% | 105% | 90.4% | 96.4% | 98.4% | 101% | 102% | 83.6% | 92.8% | 98.5%
14 | CN(C)CCCOc1ccc2c(c1)c(C(=O)C(=O)NCCO)cn2Cc1ccccc1 | 105% | 107% | 97.4% | 102% | 96.4% | 105% | 99.8% | 100% | 93% | 118% | 114% | 102% | 104% | 84% | 116% | 99.2% | 90.5% | 59.8% | 106% | 102%
15 | COc1cc(/C=C/[N+](=O)[O-])cc(OC)c1 | -44.5% (active) | -25.6% (active) | 25.1% | 24.6% | -50.9% (active) | -25.4% (active) | 8.23% (active) | 2.61% (active) | -93.9% (active) | -16.9% (active) | 59.6% | 59.4% | 44.7% | -82.3% (active) | -13.9% (active) | -48.9% (active) | 44.2% | -4.1% (active) | -20.3% (active) | -7.03% (active)

From PubChem BioAssay (NCI)
